Molecules are shown by their SMILES. “And” between values parts separate entries of the source, which are not always exact repeats. Identical values can stand only once. More than one record can exist for a structure, and the calls need not agree. The source made the active and inactive calls. The calls were made as follows: active = hit-call score of the fitted dose curve at least 0.9, where 1 is the maximum; inactive = score below 0.9.

Read-out in assay [1]: Intercellular Adhesion Molecule 1 (ICAM1), ICAM1 (gene 3383)
The assay is described as follows: BSK_BE3C_ICAM1: BioMAP Diversity Plus: BE3C Assay for Intercellular Adhesion Molecule 1 (ICAM1) Biomarker Activity (AID 2284278).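 As to outcome: cell-surface ICAM-1 protein level quantified by ELISA.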 To be noted: primary human bronchial epithelial cells. Summed up: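 hu bronchial epithelial primary cells, 24 h cpd exposure, ICAM-1 ELISA; gain-of-signal fit vs DMSO baseline.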

Read-out in assay [2]: Interferon-inducible T-cell alpha chemoattractant (ITAC), CXCL11 (gene 6373)
Briefly: BSK_BE3C_ITAC: BioMAP Diversity Plus: BE3C Assay for Interferon-inducible T-cell alpha chemoattractant (ITAC) Biomarker Activity (AID 2284279). To be noted: primary human bronchial epithelial cells. Summed up: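 ELISA read-out of I-TAC after 24 h chemical dosing of human lung primary bronchial epithelial cells; gain-of-signal fit vs DMSO baseline. Parallel SRB total-protein staining (0.1% SRB, 10% TCA fixation, 560 nm) assessed cytotoxicity.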

Read-out in assay [3]: Interleukin-8 (IL8), CXCL8 (gene 3576)
Briefly: BSK_BE3C_IL8: BioMAP Diversity Plus: BE3C Assay for Interleukin-8 (IL8) Biomarker Activity (AID 2284280). The note with it: primary human bronchial epithelial cells. Put shortly: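 Measured at 24 h after treatment, IL-8 from human primary bronchial epithelial cells is determined by ELISA, and the response is modelled as increasing relative to DMSO negative control.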

Read-out in assay [4]: Epidermal growth factor receptor (EGFR), EGFR (gene 1956)
The assay is described as follows: BSK_BE3C_EGFR: BioMAP Diversity Plus: BE3C Assay for Epidermal growth factor receptor (EGFR) Biomarker Activity (AID 2284281). To be noted: primary human bronchial epithelial cells. Put shortly:
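Measured 24 h after dosing in primary human bronchial epithelial cultures, EGFR was read by ELISA; gain of signal over DMSO control defined activity.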

Read-out in assay [5]: KRT18 (gene 3875)
The assay is described as follows: BSK_BE3C_Keratin818: BioMAP Diversity Plus: BE3C Assay for Keratin 818 Biomarker Activity (AID 2284282). To be noted: primary human bronchial epithelial cells. Summed up: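 In this multiplexed primary-cell system, bronchial epithelial cells were dosed and harvested at 24 h. Keratin 8/18 was determined by ELISA and analysed for increases over DMSO controls.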

Read-out in assay [6]: Matrix Metallopeptidase 9 (MMP9), MMP9 (gene 4318)
The assay is described as follows: BSK_BE3C_MMP9: BioMAP Diversity Plus: BE3C Assay for Matrix Metallopeptidase 9 (MMP9) Biomarker Activity (AID 2284283). The note with it: primary human bronchial epithelial cells. Summed up:
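BE3C, human bronchial epithelial primary cells; 24 h post-dose; MMP-9 by ELISA; positive fit vs DMSO; SRB (0.1%, TCA-fixed, 560 nm) parallel cytotox.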

Read-out in assay [7]: Plasminogen activator inhibitor-1 (PAI1), SERPINE1 (gene 5054)
Briefly: BSK_CASM3C_PAI1: BioMAP Diversity Plus: CASM3C Assay for Plasminogen activator inhibitor-1 (PAI1) Biomarker Activity (AID 2284284).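 Also: PAI-1 protein level measured by ELISA 24 h after dosing.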 The note with it: primary human coronary artery smooth muscle cells.

Read-out in assay [8]: Monocyte Chemoattractant Protein-1 (MCP1), CCL2 (gene 6347)
Briefly: BSK_hDFCGF_MCP1: BioMAP Diversity Plus: hDFCGF Assay for Monocyte Chemoattractant Protein-1 (MCP1) Biomarker Activity (AID 2284285). To be noted: primary human foreskin fibroblasts. Summed up: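 MCP-1 ELISA readout was taken 24 hours after dosing primary human dermal fibroblasts in the hDFCGF system, with DMSO as baseline. Parallel sulforhodamine B staining of total protein tracked overt cytotoxicity.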

Read-out in assay [9]: Vascular cell adhesion molecule 1 (VCAM1), VCAM1 (gene 7412)
The assay is described as follows: BSK_IMphg_VCAM1: BioMAP Diversity Plus: IMphg Assay for Vascular cell adhesion molecule 1 (VCAM1) Biomarker Activity (AID 2284286). To be noted: primary human endothelial cells with macrophages. Summed up: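 ELISA read-out of VCAM-1 on venular endothelial cell/macrophage co-cultures at 24 h post-treatment, with DMSO as baseline and positive-direction fitting. Parallel sulforhodamine B total-protein staining (560 nm) served as the overt cytotoxicity measure.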

Read-out in assay [10]: Intercellular Adhesion Molecule 1 (ICAM1), ICAM1 (gene 3383)
Briefly: BSK_hDFCGF_ICAM1: BioMAP Diversity Plus: hDFCGF Assay for Intercellular Adhesion Molecule 1 (ICAM1) Biomarker Activity (AID 2284287). The note with it: primary human foreskin fibroblasts. Summed up: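 ICAM-1 ELISA readout 24 h after dosing, DMSO as baseline, in human dermal foreskin fibroblast cultures. Cytotoxicity checked in parallel wells by SRB staining (0.1% SRB, 10% TCA fixation, 560 nm).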

As for `FC(F)(F)C(F)(F)C(F)(F)C(F)(F)C(F)(F)C(F)(F)CC[Si](Cl)(Cl)Cl`, the outcome in [1], in assay [2], in assay [3], in assay [4], in assay [5] and in assay [6] was inactive. For the same molecule, the result in assay [7], in assay [8], in assay [9] and in [10] was inactive. Also, the AC50 in assay [8] is 39.3 nM (active).
As to `C=CC(=O)OCC(F)(F)C(F)(F)C(F)(F)C(F)(F)C(F)(F)C(F)(F)C(F)(F)C(F)F`, the outcome in assay [1], in assay [2], in assay [3], in assay [4], in assay [5] and in assay [6] was inactive. For the same molecule, the outcome in assay [7], in assay [8], in assay [9] and in assay [10] was inactive. For the same molecule, the AC50 in assay [8] was 6810 nM (active); in [10], 20.3 µM (active).
As for `O=S(=O)(Cl)C(F)(F)C(F)(F)C(F)(F)C(F)(F)C(F)(F)C(F)(F)C(F)(F)C(F)(F)F`, the AC50 in [1] is 54.9 µM (active) and 54.8 µM (active); in [2] it was 53.8 µM (active) and 55.1 µM (active); in assay [3], 41.3 µM (active) and 21.5 µM (active); in assay [4], 22.7 µM (active) and 30 µM (active); in assay [5] it was 46.7 µM (active); in [6], 55.1 µM (active) and 55.2 µM (active). The outcome in [5], in assay [7], in [8], in assay [9] and in assay [10] was inactive.
Consider `O=C(O)C(F)(F)C(F)(F)C(F)(F)C(F)(F)C(F)(F)C(F)(F)C(F)F`, for which the outcome in assay [1], in assay [2], in [3], in assay [4], in [5] and in assay [6] was inactive. The outcome in [7], in [8], in [9] and in assay [10] was inactive.
Take `O=S(=O)(OCC(F)(F)F)C(F)(F)C(F)(F)C(F)(F)C(F)(F)F`: the result in assay [1], in assay [2], in assay [3], in assay [4], in assay [5] and in assay [6] was inactive. Also, the outcome in [7], in [8], in assay [9] and in assay [10] was inactive. Moreover, the half-maximal activity concentration (AC50) in assay [6] was 6.24 µM (active).
For the molecule `O=S(=O)(O)CCC(F)(F)C(F)(F)C(F)(F)C(F)(F)C(F)(F)C(F)(F)C(F)(F)C(F)(F)F`, the result in assay [1], in assay [2], in [3], in [4], in assay [5] and in [6] was inactive. Also, the outcome in assay [7], in assay [8], in assay [9] and in [10] was inactive. In addition, the AC50 is 20.4 µM (active) in [3] and 22.4 µM (active) in assay [10].
With `C=CC(=O)OCC(F)(F)C(F)(F)C(F)(F)COC(=O)C=C`, the AC50 in assay [1] is 38.5 µM (active) and 35.5 µM (active); in assay [2] it was 45 µM (active) and 43 µM (active); in assay [3] it was 13.2 µM (active) and 8.09 µM (active); in assay [6] it was 8.23 µM (active) and 8.72 µM (active); in assay [7] it was 46 µM (active) and 48.8 µM (active); in [8] it was 2.84 µM (active) and 2.59 µM (active). Besides, the AC50 in assay [9] is 35 µM (active) and 40 µM (active); in assay [10] it was 2.6 µM (active) and 2.45 µM (active). Further, the outcome in assay [4] and in assay [5] was inactive.
With `C=CC(=O)OCCC(F)(F)C(F)(F)C(F)(F)C(F)(F)F`, the outcome in assay [1], in assay [2], in [3], in assay [4], in [5] and in [6] was inactive. Further, the outcome in assay [7], in assay [8] and in [9] was inactive. The AC50 was 20300 nM (active) in [8]; 30 µM (active) and 38.2 µM (active) in [10].
Take `C[Si](Cl)(Cl)CCC(F)(F)C(F)(F)C(F)(F)C(F)(F)C(F)(F)C(F)(F)F`: the result in assay [1], in assay [2], in [3], in [4], in assay [5] and in assay [6] was inactive. The outcome in assay [7], in assay [8], in assay [9] and in assay [10] was inactive. For the same molecule, the half-maximal activity concentration (AC50) is 441 nM (active) in [8] and 2.46 µM (active) in assay [10].
With `C=C(C)C(=O)OCC(F)(F)C(F)(F)C(F)(F)C(F)F`, the outcome in [1], in assay [2], in assay [3], in assay [4], in assay [5] and in [6] was inactive. Besides, the result in [7], in assay [8], in assay [9] and in [10] was inactive.
`CCN(CCO)S(=O)(=O)C(F)(F)C(F)(F)C(F)(F)C(F)(F)C(F)(F)C(F)(F)C(F)(F)C(F)(F)F`: the AC50 in [1] is 51.6 µM (active); in assay [2] it was 47.1 µM (active) and 42.6 µM (active); in [3], 19.3 µM (active) and 11.8 µM (active); in [4], 23.2 µM (active) and 13.9 µM (active); in assay [6] it was 21.5 µM (active) and 43.3 µM (active); in [8] it was 32.7 µM (active) and 30 µM (active). Further, the AC50 in assay [9] is 39 µM (active). Besides, the outcome in assay [1], in [5], in assay [7], in assay [9] and in [10] was inactive.

For the origin of these results see PubChem BioAssay (EPA / NIEHS).
